Data as given in PubChem BioAssay AID1159580 (chemical genetic matrix, 2015).
“And” between values parts separate entries of the source, which are not always exact repeats. Identical values can stand only once. Hit rate of the full screen: of about 5,500 compounds, about 2,000 (36%) were called active. Not shown: some 18% with an inconclusive outcome. Rule as the data show it: active = normalized growth mostly below about 0.91 (no sharp cut-off); inconclusive = no clear call, values can overlap the other calls; inactive = mostly above about 0.92. Some of the results follow.

Test: chemical genetic growth profiling, strain panel (AID 1159580);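 also: tested at 20 µM; growth read once vehicle control cultures reached saturation at 30 °C; 1 = growth at the plate median or of vehicle wells; lower values mean less growth of the strain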
Conditions: S. cerevisiae deletion strains, growth OD

Measured: normalized growth

NC(Cn1ccc(=O)c(O)c1)C(=O)O (configuration not stated)
inactive: locus YAL013W, strain DEP1, active compounds read low 1.01 | locus YAL021C, strain ccr4, active compounds read low 1 | locus YAL026C, strain drs2, active compounds read low 1.04 | locus YAL030W, strain snc1, active compounds read low 1.01 | locus YBL061C, strain skt5, active compounds read low 1.03 | locus YBR009C, strain hhf1, active compounds read low 0.992 | locus YBR021W, strain FUR4, active compounds read low 1.01 | locus YBR023C, strain chs3, active compounds read low 1.03 | locus YBR171W, strain sec66, active compounds read low 1.03 | locus YBR229C, strain ROT2, active compounds read low 1.02 | locus YBR231C, strain swc5, active compounds read low 1.01 | locus YBR279W, strain paf1, active compounds read low 1.03 | locus YCL011C, strain gbp2, active compounds read low 1.03 | locus YCL016C, strain dcc1, active compounds read low 1.04 | locus YCL029C, strain bik1, active compounds read low 0.98 | locus YCL061C, strain MRC1, active compounds read low 1.01 | locus YCL069W, strain vba3, active compounds read low 1.01 | locus YCR088W, strain abp1, active compounds read low 1.02 | locus YDL005C, strain med2, active compounds read low 1.03 | locus YDL035C, strain GPR1, active compounds read low 1.03 | locus YDL040C, strain nat1, active compounds read low 1.02 | locus YDL074C, strain BRE1, active compounds read low 1.03 | locus YDL101C, strain DUN1, active compounds read low 1.02 | locus YDL134C, strain PPH21, active compounds read low 1.01 | locus YDL185W, strain tfp1, active compounds read low 0.978 | locus YDL192W, strain arf1, active compounds read low 0.994 | locus YDR001C, strain nth1, active compounds read low 1.02 | locus YDR069C, strain doa4, active compounds read low 1.02 | locus YDR101C, strain arx1, active compounds read low 1 | locus YDR137W, strain rgp1, active compounds read low 1.05 | locus YDR150W, strain NUM1, active compounds read low 1.01 | locus YDR159W, strain sac3, active compounds read low 0.943 | locus YDR162C, strain NBP2, active compounds read low 1.02 | locus YDR195W, strain ref2 1.01 | locus YDR297W, strain sur2, active compounds read low 0.998 | locus YDR318W, strain mcm21, active compounds read low 0.992 | locus YDR334W, strain swr1, active compounds read low 1.02 | locus YDR335W, strain msn5, active compounds read low 1.03 | locus YDR388W, active compounds read low 0.993 | locus YDR392W, strain spt3, active compounds read low 0.959 | locus YDR502C, strain sam2, active compounds read low 1.01 | locus YEL003W, strain gim4, active compounds read low 1 | locus YEL037C, strain rad23, active compounds read low 1.02 | locus YEL061C, strain CIN8 (second series), active compounds read low 1.03 | locus YEL061C, strain CIN8, active compounds read low 1.01 | locus YER015W, strain faa2, active compounds read low 1.01 | locus YER016W, strain bim1, active compounds read low 1.05 | locus YER110C, active compounds read low 0.969 | locus YER111C, strain swi4, active compounds read low 1.02 | locus YER155C, strain BEM2 (second series), active compounds read low 1.01 | locus YER155C, strain BEM2, active compounds read low 1.01 | locus YER167W, strain BCK2, active compounds read low 1.03 | locus YFR010W, strain ubp6, active compounds read low 0.994 | locus YGL078C, strain dbp3, active compounds read low 1.01 | locus YGL086W, strain mad1, active compounds read low 1 | locus YGL167C, strain pmr1, active compounds read low 1.02 | locus YGL173C, strain kem1, active compounds read low 1 | locus YGL227W, strain vid30, active compounds read low 1.05 | locus YGL240W, strain doc1, active compounds read low 1 | locus YGL248W, strain PDE1, active compounds read low 1.02 | locus YGL253W, strain hxk2, active compounds read low 1.03 | locus YGR078C, strain PAC10, active compounds read low 1.02 | locus YGR135W, strain pre9, active compounds read low 1.02 | locus YGR229C, strain SMI1, active compounds read low 1.02 | locus YGR252W, strain gcn5, active compounds read low 1.07 | locus YHR013C, strain ard1, active compounds read low 1.05 | locus YHR027C, strain rpn1, active compounds read low 1.02 | locus YHR030C, strain SLT2, active compounds read low 1.01 and 1.02 | locus YHR079C, strain IRE1 (second series), active compounds read low 0.988 | locus YHR079C, strain IRE1, active compounds read low 1.04 | locus YHR094C, strain hxt1, active compounds read low 0.996 | locus YHR129C, strain ARP1, active compounds read low 1.01 | locus YHR142W, strain chs7, active compounds read low 1.03 | locus YHR200W, strain rpn10, active compounds read low 0.991 | locus YIL066C, strain RNR3, active compounds read low 1.02 | locus YIL073C, strain SPO22, active compounds read low 0.978 | locus YIL125W, strain kgd1, active compounds read low 1 | locus YIR030C, strain dcg1, active compounds read low 0.986 | locus YJL092W, strain hpr5, active compounds read low 1.01 | locus YJL095W, strain BCK1 (second series), active compounds read low 1.03 | locus YJL095W, strain BCK1, active compounds read low 1.02 and 1.01 | locus YJL115W, strain asf1, active compounds read low 1.02 | locus YJL129C, strain trk1, active compounds read low 1.03 | locus YJL134W, strain LCB3, active compounds read low 1.01 | locus YJL154C, strain vps35, active compounds read low 1.01 | locus YJL164C, strain tpk1, active compounds read low 0.996 | locus YJL166W, strain qcr8, active compounds read low 1.01 | locus YJL168C, strain set2, active compounds read low 0.99 | locus YJL187C, strain SWE1 (second series), active compounds read low 1.01 | locus YJL187C, strain SWE1, active compounds read low 1.01 | locus YJR043C, strain POL32, active compounds read low 1.01 | locus YJR066W, strain TOR1, active compounds read low 0.98
